Screening data deposited in PubChem by National Center for Advancing Translational Sciences (NCATS).
This is a sample that favours compounds with a hit; in the whole collection about 6.3% have one here.
ATXN viability: reduces viability in counter-screen for ATXN expression inhibitors. S2 cells (HEK-293 line with an ATXN2-luciferase reporter) viability, CellTiter-Fluor protease fluorescence, 24 h. Potency, µM (doses to about 56.7 µM), most hits filed as cytotoxic. actives 0.49% (n = 400,000); further: nearly all actives have a fitted effect of over 40% in size
TGFb SMAD3 inh: inhibitors of TGF-b signaling | HepG2 CAGA-GFP TGF-b/SMAD3 reporter, GFP fluorescence, 18 h; TGF-beta stimulated, 500 pg/mL final | Potency, µM (titrated, usually from 46.1 µM), for inactives: at the highest dose activity, negative = inhibition, actives largely listed as inhibitors | actives 1.2% (n = 410,000) | AID 588855; further: on the % scale 0 is the no-effect control and ±100 the full control effect; nearly all actives have a fitted effect of over 65% in size
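Smad-responsive CAGA-GFP expression was quantified in HEPG2 cells exposed to compounds and 500 pg/mL final TGF-beta for 18 h at 37 degrees C; unstimulated wells defined full inhibition.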
HepG2 viability: counter-screen for TGF-b inhibitors: cytotoxicity in HepG2 cells; HepG2 CAGA-GFP viability, ATP luminescence, 18 h; actives 0.76% (n = 410,000); Potency, µM (top dose mostly 46.1 µM), for the others: top-dose activity change, negative = cytotoxicity, actives largely listed as cytotoxic
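HepG2 CAGA-GFP cells (1000/well, DMEM with 1% FBS) received compound, then TGF-beta at 500 pg/mL final, and were incubated 18 hours at 37 degrees C. Viability was read by CellTiter-Glo luminescence. Media-only wells were set as complete cell-killing and DMSO as no toxicity.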
RORgamma inh: inhibitors of mouse ROR gamma transcriptional activity | P51450 | actives 5.4% (n = 310,000) | Potency, µM (top dose mostly 53.6 µM), for inactives: at the highest dose activity change, negative = inhibition, hits mostly inhibitors | Drosophila S2 Gal4-RORgamma UAS-luciferase reporter, 20 h; further: on the % scale 0 is the no-effect control and ±100 the full control effect; nearly all actives have a fitted effect of over 60% in size
Target sequence (P51450 whole entry, looked up, the tested form may be a part): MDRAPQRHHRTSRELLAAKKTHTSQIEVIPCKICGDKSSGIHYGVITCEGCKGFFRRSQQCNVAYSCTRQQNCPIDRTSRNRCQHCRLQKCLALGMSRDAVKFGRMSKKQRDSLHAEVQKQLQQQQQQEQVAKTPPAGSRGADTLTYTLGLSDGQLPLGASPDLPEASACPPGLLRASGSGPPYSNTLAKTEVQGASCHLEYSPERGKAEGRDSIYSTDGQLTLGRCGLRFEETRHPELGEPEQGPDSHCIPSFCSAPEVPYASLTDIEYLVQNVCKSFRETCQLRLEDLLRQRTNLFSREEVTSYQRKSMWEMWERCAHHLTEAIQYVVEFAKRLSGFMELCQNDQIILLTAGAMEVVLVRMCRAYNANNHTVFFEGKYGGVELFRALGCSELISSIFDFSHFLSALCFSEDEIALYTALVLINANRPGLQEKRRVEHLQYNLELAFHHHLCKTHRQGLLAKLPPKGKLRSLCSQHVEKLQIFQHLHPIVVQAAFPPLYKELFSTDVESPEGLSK
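Stably transfected Drosophila Schneider cells are the test system, with ROR gamma fused to Gal4 and luciferase under UAS control; luminescence is read after 20 hr of 700 uM copper sulfate induction at ambient temperature.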
Gal4-VP16 FLuc: inhibits Gal4-VP16 luciferase reporter, ROR gamma counter-screen; Drosophila S2 Gal4-VP16 UAS-luciferase, luminescence, 20 h; Potency, µM (highest dose often 53.6 µM), for inactives: top-dose activity, negative = inhibition, actives largely listed as inhibitors; actives 3.5% (n = 310,000);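 further: Gal4-VP16 expression switched on by copper sulfate through the metallothionein promoter; on the % scale 0 is the no-effect control and ±100 the full control effect; nearly all actives have a fitted effect of over 50% in size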
ATXN2 expr inh: ATXN2 expression inhibition; HEK-293 ATXN2-luciferase reporter, luminescence, 24 h; Potency, µM (series often up to 57 µM), for inactives: at the top dose activity change, negative = inhibition, most hits filed as inhibitors; actives 0.72% (n = 360,000); AID 1745845; further: on the % scale 0 is the no-effect control and ±100 the full control effect; nearly all actives have a fitted effect of over 55% in size
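qHTS (up to 57 uM final) was run with 24 h compound exposure of reporter cells at 37 °C. Each well was multiplexed: SteadyGlo luminescence measured ATXN2-luciferase expression after a fluorogenic Gly-Phe-AFC viability readout (25 uM final).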
* marks the source's active call; other numbers are inactive results; i = inactive; ? = inconclusive; / = no result given; [ ] = remark or other dose. The call rests on the fitted dose curve; in most records, active means well fitted curve in the direction sought with a large enough effect; inconclusive means small, poorly fitted or top-dose-only effect, or another doubt; inactive means no such curve, though single readings can be large; an effect the other way counts as inactive or inconclusive. Potency means the concentration at half of the fitted maximal effect.

SMILES	ATXN viability	TGFb SMAD3 inh	HepG2 viability	RORgamma inh	Gal4-VP16 FLuc	ATXN2 expr inh
C=C1C2CC[C@]3(CCC4[C@@]5(C)CCC[C@@]4(CN(CCO)C5)[C@@H]3C2)[C@@H]1O (stereo partly drawn)	/	/	/	16%	-11%	/
COC(=O)c1cc(OC)c(OC)cc1NC(=S)N1CCN(c2ccccn2)CC1	i	20%	-18%	11µM*	6%	-8%
O=C(NC(=S)Nc1ccc(Cl)cn1)C(c1ccccc1)c1ccccc1	i	15%	7%	4µM*	4µM*	?
S=c1[nH]nc(-c2ccco2)n1-c1ccc(Br)cc1	/	7%	2%	/	/	-22%
CCn1c2ccccc2c2cc(NC(=O)COC(=O)C3CCC(=O)N3)ccc21 (stereo not drawn)	i	5%	2%	-10%	3%	18µM*
Fc1ccc(-c2ccc3nccn3c2)cc1Cl	i	10%	-2%	/	/	6%
CCCCCCOc1ccc(/C=N/NC(=O)C2CC2)cc1	i	-2%	10%	-4%	13%	-4%
CC(=O)Nc1ccc(N=NC2C(=O)N(C(N)=S)N=C2C)cc1 (stereo not drawn)	?	3%	-48%	5µM*	8.9µM*	-1%
COc1cc(CNn2cn[nH]c2=S)cc(Cl)c1OCc1ccc(F)cc1	i	0%	1%	7.1µM*	4µM*	-14%
Cc1ccc(Nc2c([N+](=O)[O-])ccc3c2=NC2(CCCCC2)N=3)cc1	?	1%	-8%	7.9µM*	-16%	-24%
Cc1ccc(NC(=S)NCc2ccc(Cl)cc2)c(C)c1	i	-26%	-26%	4.5µM*	4.5µM*	?
Cc1c(C(=O)N2CCCC2)sc2ncnc(NCCc3ccccn3)c12	i	/	/	/	/	/
CC1=NN(c2ccc(C)c(C)c2)C(=O)/C1=C\C=C\c1ccc([N+](=O)[O-])o1	3.2µM*	10µM*	-72%	10µM*	?	?
COc1cccc2cc(-c3nnc(-c4ccc(Cl)cc4)o3)c(=O)oc12	/	1%	-8%	/	/	/
COc1ccc2c(c1)CCc1c(C(=O)Nc3c(C)nn(Cc4ccc(Cl)c(Cl)c4)c3C)noc1-2	/	-21%	-1%	/	/	/
O=c1c2nncn2c2cccnc2n1CCNc1ncc(C(F)(F)F)cc1Cl	i	0%	3%	1%	-5%	9%
Cc1cc(SCNC(=O)c2ccccc2)nc(C(C)C)n1	i	-8%	1%	13µM*	?	12%
Cc1ccc(NNC(=O)c2cc(C(C)(C)C)nn2Cc2ccccc2)cc1	i	-17%	1%	?	18µM*	-30%
COCC(C)n1c(C)cc(C(=O)COC(=O)c2c(NC(C)=O)sc(C)c2C)c1C (stereo not drawn)	i	-1%	-1%	4.5µM*	-15%	41%
Cc1ccc(NC(=S)N(CCN(C)C)C(C)c2ccco2)cc1C (stereo not drawn)	i	0%	12%	19%	?	7%
S=c1[nH]nc(-c2ccc(Cl)cc2)n1/N=C/c1cccs1	i	-32%	-17%	3.5µM*	-20%	-14%
O=C(NN=Cc1cc(Cl)ccc1[N+](=O)[O-])c1cccc2ccccc12	?	4%	5%	/	/	-30%
COc1ccc(-c2nc3sc(CCNC(=O)C(=O)Nc4c(C)cccc4C)c(C)n3n2)cc1	/	15%	-7%	/	/	/
COc1ccc(C(=O)c2no[n+]([O-])c2C(=O)c2ccc(OC)cc2)cc1	28µM*	?	-95%	?	?	?
Cn1cnc([N+](=O)[O-])c1S(=O)(=O)Oc1cccc2ccccc12	16µM*	?	-83%	/	/	?
SMILES	ATXN viability	TGFb SMAD3 inh	HepG2 viability	RORgamma inh	Gal4-VP16 FLuc	ATXN2 expr inh
O=C(CCCl)NCc1ccccc1	i	/	/	/	/	-2%
CCOc1ccc(CNC(=O)C2CCN(C(=O)N3CC(CC)Oc4ccc(C)cc43)CC2)cc1OC (stereo not drawn)	/	?	-3%	/	/	/
COc1ccccc1N1CCN(C(=S)NC(=O)c2ccc([N+](=O)[O-])cc2)CC1	?	-24%	-23%	/	/	/
COc1ccc(-c2nc(N3CCN(S(=O)(=O)c4ccc(C)cc4)CC3)c3ccccc3n2)cc1	/	-8%	-21%	/	/	/
Cc1cccc(C)c1-c1ccc(CN2C(CC(C)C)C(=O)N(Cc3cn(CC4CCCCC4)nn3)CCS2(=O)=O)cc1 (stereo not drawn)	35µM*	?	11µM*	/	/	?
COc1cc(C(=O)NC(=S)Nc2ccc(Cl)cn2)cc(OC)c1OC	i	?	-10%	5µM*	11µM*	2%
CC(NC(=S)NCCN1CCOCC1)C12CC3CC(CC(C3)C1)C2 (stereo not drawn)	i	8%	-24%	5µM*	-14%[10 µM]	-13%[11.3 µM]
Cc1ccc(NC(=O)[C@@H]2O[C@H](CO)[C@@H](O)[C@H]2O)cc1C(F)(F)F	i	1%	1%	/	/	4%
COc1c(O)c(O)c2cc(OC)c3c(OC)cc(=O)c4c5c(=O)c(OC)c(C(C)=O)c6c5c(c1CC=6C)c2c34	/	/	/	5%	-8%	/
CCC(=O)c1ccc(OCC(O)Cn2c(C)nc3ccccc32)cc1 (stereo not drawn)	i	-26%	0%	?	7.9µM*	-8%
Clc1ccc(-c2cn3nc4c(nc3n2)CCCC4)cc1	/	5%	-1%	?	1%	14µM*
NS(=O)(=O)c1ccc(NC(=S)NCc2ccccc2Cl)cc1	i	-27%	-14%	-2%	18%	-4%
COc1ccc(-c2ccc(NS(=O)(=O)c3ccccc3Cl)cc2)nn1	?	9%	-5%	/	/	-25%
Cc1ccc(NC(=S)NCc2ccc(F)cc2)cc1	i	2%	-2%	/	/	2%
CCOc1ccccc1C(=O)N(Cc1ccc(N(C)C)cc1)CC1CCCO1 (stereo not drawn)	/	-12%	-5%	/	/	/
O=C(CN1CCN(c2ccccc2)CC1)Nc1ccccc1Cl	i	-8%	-34%	21%	23%	-2%
c1ccc(C2[C@H]3CN(Cc4cccnc4)[C@H](c4ccccc4)C34CC2(c2cccnc2)C4)cc1 (stereo partly drawn)	?	14µM*	-58%	?	4%	-14%
COc1ccccc1C(=O)Nc1ccccc1SC(=O)c1ccccc1OC	?	?	-75%	?	?	25%
COc1ncccc1C(=O)N1CCCC(C(=O)Nc2cccc(-c3ccc(F)cc3)c2)C1 (stereo not drawn)	i	-8%	-37%	/	/	/
